A selection: hits, their analogues and other compounds. The true share with any hit is near 2.9%.
HEK293 viab – cell viability loss counter-screen. HEK-293-SNCA-luc viability, GF-AFC fluorescence, 24 h. Potency, µM (top dose mostly 57.1 µM), inactives show top-dose activity change, negative = cytotoxicity, usual class: cytotoxic. hit rate 0.12% among 150,000;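 also: potency is read from the fitted curve at half-maximal effect; 0% = DMSO-treated cells and -100% = medium-only wells without cells; nearly all actives have a fitted effect of over 30% in size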
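Cytotoxicity counterscreen: after 24 h compound treatment of genome-edited SNCA-luciferase HEK-293 cells, live-cell protease substrate GF-AFC read by fluorescence after 30 min; activity scaled between DMSO (0%) and medium-only (-100%), curves Hill-fitted.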
IP6K1 inhibitor – blocks human inositol hexakisphosphate kinase 1 | hit rate 0.81% among 140,000 | IP6K1 kinase, ADP-Glo luminescence, 2 h; hits give low values | Q92551 | activity change, % (series mostly up to about 58 µM) | AID 1645851; in the data active = activity change below about -25%; also: % is scaled to controls: 0 for no effect and ±100 for the full control effect
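ADP-Glo luminescence measures ADP made by human IP6K1 during a 2 h RT reaction with ATP/IP6 (mix at 1.3 mM/130 uM); top library doses 57.5 and 19.1 uM final.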
SNCA expr inh – reduces expression of the alpha-synuclein gene. hit rate 0.17% among 140,000. HEK-293 SNCA-luciferase knock-in, luminescence, 24 h. AID 1671194. Potency, µM (top dose mostly 57.2 µM), for inactives: at the highest dose activity change, negative = inhibition, hits mostly inhibitors;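 also: potency is read from the fitted curve at half-maximal effect; plate controls were DMSO cells for no effect and cell-free wells for full effect; nearly all actives have a fitted effect of over 45% in size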
KDM5B inhibitor – blocks human KDM5B histone demethylase activity; hit rate 2.6% among 220,000; KDM5B demethylase, FDH-coupled NADH fluorescence (FDH is formaldehyde dehydrogenase); Potency, µM (titrated, usually from 57.7 µM), usual class: inhibitors; AID 1347165; also: potency is read from the fitted curve at half-maximal effect; 0% is about no effect; nearly all actives have a fitted effect of over 70% in size
Target sequence (Q9UGL1 whole entry, looked up): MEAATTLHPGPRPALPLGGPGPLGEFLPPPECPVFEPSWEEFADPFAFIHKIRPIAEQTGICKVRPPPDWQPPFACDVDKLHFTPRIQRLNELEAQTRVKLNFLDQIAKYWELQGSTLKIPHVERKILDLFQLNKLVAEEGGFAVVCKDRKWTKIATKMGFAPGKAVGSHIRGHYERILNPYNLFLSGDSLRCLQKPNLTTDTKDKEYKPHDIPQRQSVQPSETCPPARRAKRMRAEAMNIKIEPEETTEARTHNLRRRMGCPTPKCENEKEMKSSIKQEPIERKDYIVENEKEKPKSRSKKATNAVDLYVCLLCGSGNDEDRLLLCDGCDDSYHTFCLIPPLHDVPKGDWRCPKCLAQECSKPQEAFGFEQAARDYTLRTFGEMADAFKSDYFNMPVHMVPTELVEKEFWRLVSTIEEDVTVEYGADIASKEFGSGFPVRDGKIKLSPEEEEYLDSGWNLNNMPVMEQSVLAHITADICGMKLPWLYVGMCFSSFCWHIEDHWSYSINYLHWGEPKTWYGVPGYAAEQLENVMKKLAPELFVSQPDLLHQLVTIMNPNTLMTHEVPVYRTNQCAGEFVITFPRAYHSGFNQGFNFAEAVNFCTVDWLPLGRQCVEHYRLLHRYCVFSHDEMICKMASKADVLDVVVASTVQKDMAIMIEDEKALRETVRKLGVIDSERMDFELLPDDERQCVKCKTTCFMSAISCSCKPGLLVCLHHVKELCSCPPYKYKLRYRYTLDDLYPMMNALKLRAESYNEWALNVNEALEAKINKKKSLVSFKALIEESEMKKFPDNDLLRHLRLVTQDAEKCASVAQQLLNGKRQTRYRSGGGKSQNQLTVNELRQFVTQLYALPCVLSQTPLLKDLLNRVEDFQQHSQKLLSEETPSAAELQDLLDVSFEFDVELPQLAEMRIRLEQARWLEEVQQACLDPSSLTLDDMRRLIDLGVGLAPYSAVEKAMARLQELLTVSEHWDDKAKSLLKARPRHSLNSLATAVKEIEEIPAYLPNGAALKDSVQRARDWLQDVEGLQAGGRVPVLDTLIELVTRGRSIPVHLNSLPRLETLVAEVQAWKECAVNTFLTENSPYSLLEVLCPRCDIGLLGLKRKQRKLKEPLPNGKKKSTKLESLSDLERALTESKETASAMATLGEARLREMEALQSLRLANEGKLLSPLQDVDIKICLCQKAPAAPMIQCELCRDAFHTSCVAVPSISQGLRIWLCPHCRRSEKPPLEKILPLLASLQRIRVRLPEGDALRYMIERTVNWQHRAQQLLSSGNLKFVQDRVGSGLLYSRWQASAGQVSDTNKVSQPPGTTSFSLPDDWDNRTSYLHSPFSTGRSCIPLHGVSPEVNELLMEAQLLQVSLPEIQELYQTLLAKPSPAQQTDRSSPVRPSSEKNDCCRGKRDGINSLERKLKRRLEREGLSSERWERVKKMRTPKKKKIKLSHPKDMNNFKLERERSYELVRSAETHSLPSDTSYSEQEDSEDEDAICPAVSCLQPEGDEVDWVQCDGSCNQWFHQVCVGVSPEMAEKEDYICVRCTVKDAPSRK
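KDM5BΔAP (200 nM final) in 50 mM HEPES pH 7.5, 0.01% Tween-20 was preincubated 10 min at RT with compound over a concentration range. Substrate mix (H3K4me3 12.5 µM, α-KG 25 µM, Fe²⁺, ascorbate, NAD⁺, FDH) was added, and NADH fluorescence change over 30 min gave dose-response curves.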
Numbers without * were called inactive; i = inactive; ? = inconclusive; / = not tested or not shown; [ ] = dose if it differs, or a comment. Unless noted, calls follow the shape of the dose curve; as a rule, active = well fitted curve in the direction sought with a large enough effect; inconclusive = small, poorly fitted or top-dose-only effect, or another doubt; inactive = no such curve, though single readings can be large; an effect the other way counts as inactive or inconclusive.

SMILES | HEK293 viab | IP6K1 inhibitor | SNCA expr inh | KDM5B inhibitor
O=C(Cn1c(=O)n(CCCS(=O)(=O)C2CCCCC2)c(=O)c2ccccc21)Nc1ccccc1C(F)(F)F | -17% | 1 | -4% | ?
CCc1nnc(NC(=O)c2nc(SC)ncc2Cl)s1 | 18% | 3 | 3% | i
O=C(NCc1nnc2ccc(-c3ccc(F)cc3)nn12)c1cccc(OC(F)(F)F)c1 | -8% | 17 | -20% | ?
O=C(NC1CCC(O)CC1)c1ccc(-c2ncc3cnc(-c4cccc(F)c4)cn23)cc1 (centres undefined) | -15%[87.6 µM] | -8 | 3%[87.6 µM] | 22µM*
CCOC(=O)c1ccccc1NC(=O)c1cc2c(s1)-c1c(C)cccc1OC2 | 3% | 4 | 8% | ?
Cc1cc(C(F)F)n2nc(C(=O)Nc3cc(Cl)ccc3C)nc2n1 | -3% | 12 | -4% | ?
Clc1ccc(CN2CCC3(CC2)CC(Cc2ccccc2)=NO3)cc1 | -5% | -7 | ? | i
O=C(CCC1CCCC1)NCc1nnc2cc(-c3nc(C4CC4)no3)ccn12 | -8% | 17 | 17% | 11µM*
COc1ccc2nc3n(c2c1)[C@@H](CNC(=O)C1CCOCC1)COC3 | -14%[87.6 µM] | 1 | -3%[87.6 µM] | 40µM*
COc1ccc(OCC(=O)N2CCCC3(C2)Nc2cccnc2NC3=NC2CCCC2)cc1 (centres undefined) | -13% | 17 | -12% | 25µM*
O=C(C1CCCN(C2CCN(c3ncccn3)CC2)C1)N1CCOCC1 (centres undefined) | 7% | -4 | 8% | 20µM*
O=C(CCNc1c(-c2ccccc2)nc2cnccn12)N1CCCC1 | ? | -7 | -3% | 28µM*
CN(C)CCOc1ccccc1-c1ccc(C#N)cc1 | 9% | 8 | 1% | 32µM*
CN1Cc2cccn2CC1CNC(=O)c1cccc(F)c1 (centres undefined) | 3% | 16 | -17% | 25µM*
Cc1cc(C)c(CNC(=O)c2nc(Nc3ccccc3)cc3[nH]ccc23)c(=O)[nH]1 | 10%[87.6 µM] | -18 | 13%[87.6 µM] | 16µM*
CC(C)(C)c1ccc(NC(=O)O[C@@H]2CO[C@H]3[C@@H]2OC[C@@H]3Nc2nccc(-c3ccc(-c4ccccc4)cc3)n2)cc1 | -17% | 12 | -30% | i
Cn1nccc1C(=O)N1CCC2(CC1)OC(=O)N(Cc1ccccc1)C2(C)c1cccnc1 (centres undefined) | -2% | -12 | 4% | i
CC(C)C(=O)Nc1ccc2c(C(C(=O)O)N3CCN(c4cccc(Cl)c4)CC3)c[nH]c2c1 (centres undefined) | / | / | / | i
COc1ccc(NC(=O)N2CCc3c(nc4cc(-c5ccccc5)[nH]n4c3=O)C2)c(OC)c1 | -6% | 22 | -23% | ?
CCOc1nccn2c(-c3ccc(CNC(=O)Cn4cnnn4)cc3)cnc12 | -3%[87.6 µM] | -9 | 17%[87.6 µM] | 40µM*
O=C(O)C1CNCCN(C(=O)c2nc3ccc(F)cc3[nH]2)C1 (centres undefined) | 9% | -2 | -4% | i
COc1ccccc1-n1cc(-c2nc(C3CCOC3)no2)cn1 (centres undefined) | -10% | 28 | 26% | 28µM*
COc1ccc(-c2ccccc2C(=O)N2CCC(NC(=O)Cc3ccccn3)CC2)nn1 | / | -10 | / | /
Fc1ccc(-c2nc(-c3c(F)cccc3F)[nH]c2-c2ccncc2)cc1 | 15% | -12 | / | /
O=C(CCNc1c(-c2cccc(F)c2)nc2cnccn12)N1CCCC1 | ? | 7 | -4% | 28µM*
SMILES | HEK293 viab | IP6K1 inhibitor | SNCA expr inh | KDM5B inhibitor
O=C1CN(Cc2ccc(-c3cccs3)cc2)CCN1c1ccc(Cl)nn1 | -10% | 13 | ? | 79µM*
O=C(NC1CCN(c2nc3ncccc3o2)CC1)C1CC1 | -12%[87.6 µM] | -3 | 8%[87.6 µM] | 28µM*
CS(=O)c1ccc(-c2nc(-c3ccc(F)cc3)c(-c3ccncc3)[nH]2)cc1 (centres undefined) | 8% | 3 | 12µM* | /
CC(C)NC(=O)N1CCC2(CC1)CN(C(=O)c1ccnc(N)c1)Cc1ccccc1O2 | 3% | 10 | 14% | 79µM*
CC(Nc1ncccc1[N+](=O)[O-])c1ccc(Cl)cc1Cl (centres undefined) | / | / | / | i
CCc1ccc(NC(=O)C2CCN(c3nc4ccccc4nc3OC)CC2)cc1 | / | / | / | i
O=C(Nc1ccc(N2CCOCC2)cc1)C1(CCO)CCN(c2ncccn2)C1 (centres undefined) | -6% | 6 | ? | 22µM*
N#Cc1cccc(-c2cn3c(n2)N(C(=O)Cc2ccsc2)CCC3)c1 | 8% | 9 | 13% | 32µM*
O=C(NCc1nnc2c(-c3nc(C4CC4)no3)cccn12)c1c(F)cccc1Cl | 1% | 22 | 31% | ?
CN1CC(=O)N(C2CCNC2)Cc2c(NCC3CC3)ncnc21 (centres undefined) | -1% | -2 | -16% | 89µM*
O=C(NCc1nnc2ccc(-c3ccccc3)nn12)c1ccccc1Cl | -18% | 8 | 5% | 28µM*
c1ccc(CCc2noc(-c3ccc(NCCN4CCCC4)nc3)n2)cc1 | 9% | 16 | 85% | ?
CN1Cc2c(cc(N3CCOCC3)nc2-c2cnn(C)c2)C1=O | 9%[87.6 µM] | 15 | 97%[87.6 µM] | 40µM*
COCCn1c(C)nnc1-c1cc(-c2ccnc(C)c2)ccn1 | 0%[87.6 µM] | -6 | -16%[87.6 µM] | i
O=C(Nc1ccc(Cl)nc1)c1ccn2nccc2c1 | 8%[87.6 µM] | 1 | 13%[87.6 µM] | ?
CC(OC(=O)c1ccc2ccccc2n1)C(=O)c1ccc(Cl)cc1 (centres undefined) | / | / | / | i
COc1cccc(CCC(=O)N[C@@H]2COCC[C@@H]2Oc2cccc(F)c2)c1 | 4% | -14 | 5% | i
Nc1cccn2nc(C3CCC3)nc12 | 10% | 12 | -3% | 18µM*
CCCNC(=O)C1(CCO)CCN(c2ncccn2)C1 (centres undefined) | 10% | 2 | 47% | ?
Cn1cc(CN2C[C@@H]3C[C@H](C2)c2ccc(NC(=O)COc4ccccc4)c(=O)n2C3)c2ccccc21 | -14% | -10 | ? | 28µM*
CC(C)CNc1ccc2c(n1)C(C)(C(=O)NC1CCC(O)CC1)CN(Cc1ccccc1)C2 (centres undefined) | -18% | -1 | ? | i
CC1CCC(NC(=O)c2ccc3ccccc3n2)CC1 (centres undefined) | / | / | / | i
CCOc1ccccc1-c1noc(-c2nnn3c2COC(c2cccc(OC)c2)C3)n1 (centres undefined) | 7% | 1 | -8% | i
COc1ccc(NC(=O)c2cc3n(n2)CC(c2ccc4c(c2)OCO4)OC3)cc1Cl (centres undefined) | -4% | 9 | -12% | 25µM*
O=c1c(-c2cc(F)cc(F)c2)nc2cnc(N3CCOCC3)nc2n1-c1ccccc1 | ? | / | -28% | /
SMILES | HEK293 viab | IP6K1 inhibitor | SNCA expr inh | KDM5B inhibitor
COc1ccccc1CN1CC(COc2ccccc2)C2(C1)CN(C(=O)c1cn[nH]c1)C2 (centres undefined) | -2%[87.6 µM] | 1 | 2%[87.6 µM] | i
CCC(=O)N1CCc2c(sc3ncnc(NCc4ccccc4)c23)C1 | 0% | 4 | 7% | 32µM*
O=C(NCCc1ccc(Cl)cc1)c1nc(-c2ccc(F)cc2)c2ccccn12 | -5% | -1 | 9% | 25µM*
COc1ccc(C(=O)Nc2ccc(-c3noc([C@@H]4CCCN4Cc4ccncc4)n3)cn2)cc1 | -21% | -11 | 3% | ?
O=C(NCCc1cnc[nH]1)c1cc(-c2ccccc2F)cc2c1OCCN2Cc1cccnc1 | ? | -16 | -2% | 22µM*
O=C(NCc1ccncc1)c1cc(C2CC2)nc2onc(C3CCCN3)c12 (centres undefined) | 2% | 9 | -1% | 79µM*
